Sampled rows, rich in hits. Any-hit rate of the full collection: about 1.1%.
12-LOX inh: blocks human arachidonate 12S-lipoxygenase; 580,000 tested, 1.1% active; Potency, µM (top dose mostly 108 µM), for the others: top-dose activity change, negative = inhibition, usual class: inhibitors; purified 12hLO, xylenol orange hydroperoxide absorbance; also: % is scaled to controls: 0 for no effect and ±100 for the full control effect
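Purified human 12hLO at 150 nM in 25 mM Hepes, 0.01% Triton X-100, pH 7.0, preincubated 15 min at room temperature with compound. Reaction started with 40 uM arachidonic acid, 30 min at room temperature. Hydroperoxide measured by Fe-xylenol orange, 573/405 nm absorbance ratio.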
Eya2 inh: inhibitors of human Eya2 phosphatase activity; O00167; recombinant Eya2, OMFP fluorescence dephosphorylation (OMFP is methylfluorescein phosphate); Potency, µM (top dose mostly 76.9 µM), inactives show top-dose activity, negative = inhibition, most hits filed as inhibitors; 330,000 tested, 0.006% active; also: % is scaled to controls: 0 for no effect and ±100 for the full control effect
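Eya2 protein (added as 0.2 uM solution) was preincubated with compound for 10 min at ambient temperature in 50 mM HEPES pH 7.5, 50 mM NaCl, 5 uM MgCl2, 0.05% BSA, 1 mM DTT. OMFP (added at 50 uM) then reacted 10 min; fluorescence read at 485/525 nm.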
USP2a block: blocks human ubiquitin-specific protease USP2a; O75604; USP2 core, Ub-CHOP2 coupled fluorogenic reporter, 485/531; Potency, µM (series often up to 38.3 µM), inactives show at the highest dose activity change, negative = inhibition, actives largely listed as inhibitors; 330,000 tested, 0.01% active; AID 463254;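 also: plate controls were DMSO wells for no effect and full inhibition by NEM control for full effect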
Target sequence (O75604 whole entry, looked up): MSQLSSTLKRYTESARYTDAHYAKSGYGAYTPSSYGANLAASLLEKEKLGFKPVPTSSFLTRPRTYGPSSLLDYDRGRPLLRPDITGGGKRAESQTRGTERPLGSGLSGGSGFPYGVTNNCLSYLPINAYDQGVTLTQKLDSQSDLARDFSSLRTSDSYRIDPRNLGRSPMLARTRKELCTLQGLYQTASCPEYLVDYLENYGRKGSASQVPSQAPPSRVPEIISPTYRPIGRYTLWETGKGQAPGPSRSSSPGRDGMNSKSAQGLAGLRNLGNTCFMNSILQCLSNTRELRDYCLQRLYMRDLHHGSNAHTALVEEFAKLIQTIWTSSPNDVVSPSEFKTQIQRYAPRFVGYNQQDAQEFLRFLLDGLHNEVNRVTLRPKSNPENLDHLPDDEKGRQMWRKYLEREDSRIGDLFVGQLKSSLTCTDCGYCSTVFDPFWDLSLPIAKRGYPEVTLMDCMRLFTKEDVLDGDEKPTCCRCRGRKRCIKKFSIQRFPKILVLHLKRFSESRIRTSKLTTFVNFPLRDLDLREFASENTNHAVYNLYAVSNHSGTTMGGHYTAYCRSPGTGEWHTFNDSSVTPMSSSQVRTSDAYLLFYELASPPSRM
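Deubiquitinase activity read as fluorescence (485/531 nm) after Ub-CHOP2 cleavage activates the enterokinase reporter on its substrate; USP2 core 10nM, Ub-CHOP2 and substrate 25nM each, 30min compound preincubation then 60min RT; data normalized to NEM, curves fitted.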
PTAP TSG101 blk: blocks PTAP/TSG101 interaction to inhibit HIV-1 budding; Q99816; Fluorescence polarization, FITC-PTAP peptide / Tsg101 binding; Potency, µM (titrated, usually from 115 µM), inactives show at the highest dose activity change, negative = inhibition, usual class: inhibitors; 340,000 tested, under 10 active; AID 493005; active = well fitted inhibition curve with a large enough effect in the main read-out, with a control signal flat, not every such curve was filed as active; inconclusive = small, poorly fitted or top-dose-only effect, or effect the other way, or a change in a side signal; inactive = no such curve, though single readings can be large or run the other way; also: % of control where 0% means no effect
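Compounds were pin-transferred onto Tsg101 binding domain (10 uM final) in HEPES pH 7.5 buffer, then FITC-PTAP peptide was added at 50 nM final. After 20 min at RT, polarization reported peptide displacement across a qHTS concentration series.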
* hit, by the source's call; ? = inconclusive; . = no result shown; ! = a repeat was not active; [ ] = another dose, or the depositor's remark. Unless noted, calls follow the shape of the dose curve; as a rule, active = well fitted curve in the direction sought with a large enough effect; inconclusive = small, poorly fitted or top-dose-only effect, or another doubt; inactive = no such curve, though single readings can be large; an effect the other way counts as inactive or inconclusive. Potency is read from the fitted curve at half-maximal effect.

SMILES	12-LOX inh	Eya2 inh	USP2a block	PTAP TSG101 blk
COc1cc(-c2nc(CC(=O)NC3CCN(Cc4ccccc4)CC3)cs2)cc(OC)c1OC	-2%	.	.	.
N[C@@H](Cc1cc(I)c(O)c(I)c1)C(=O)O	0.51µM*!	5%	1%	-1%
COc1ccc(-c2cc(C[C@H]3CNCC[C@H]3CC(=O)N3CCN(c4ccccc4OC)CC3)no2)cc1	28µM*	.	.	.
O=C(c1cccnc1)N1CC(=O)N2[C@@H](CO)[C@@H](c3ccc(Br)cc3)[C@@H]2C1	-18%	.	.	.
Cc1ccccc1-c1cc(=O)c2cc(NC(=O)c3ccc(F)cc3)ccc2o1	-29%	.	.	.
COc1ccc(NC(=O)C2(C)CN(C)Cc3ccc(NCc4ccccc4)nc32)cn1 (stereo unspecified)	83%[176 µM]	.	.	.
Cc1ccc(S(=O)(=O)N(CC(=O)NCC2CCCO2)c2cccc(C)c2)cc1 (stereo unspecified)	-60%	.	.	.
CCC(=O)Nc1ccc(S(=O)(=O)NC[C@H]2O[C@@H](n3cc(C)c(=O)[nH]c3=O)C[C@@H]2O)cc1	-4%	.	.	.
Cc1ccc2[nH]c(=O)c(CCC(=O)N3CCCCC3)cc2c1	31%	.	.	.
CCCCSc1oc(-c2ccco2)nc1S(=O)(=O)c1ccc(F)cc1	7.9µM*	.	.	.
CCC(C)C(N)C1=NC(C(=O)N[C@@H](CC(C)C)C(=O)N[C@H](CCC(=O)[O-])C(=O)N[C@H](C(=O)N[C@H]2CCCCNC(=O)[C@H](CC(N)=O)NC(=O)[C@@H](CC(=O)[O-])NC(=O)[C@H](Cc3cnc[nH]3)NC(=O)[C@@H](Cc3ccccc3)NC(=O)[C@H]([C@@H](C)CC)NC(=O)[C@@H](CCCN)NC2=O)[C@@H](C)CC)CS1.[Zn+2] (stereo partly specified)	.	.	.	2%
Nc1cccc(OCC2CCCO2)c1 (stereo unspecified)	7.1µM*	.	.	.
CCN(CC)c1ccc(NS(=O)(=O)c2ccc3c(c2)CCCC3)cc1C(=O)O	7.9µM*	.	.	.
O=C(Nc1cccc(S(=O)(=O)Nc2ccccc2F)c1)c1ccco1	-5%	-3%	5%	-2%
Cc1c(-c2ccc(F)cc2)[nH]c2ccc(CNC(=O)CCN3CCCO3)cc12	35%	.	.	.
Cc1ccc(NC2Sc3ccccc3NC2=O)cc1 (stereo unspecified)	7.1µM*	-4%	1%	-3%
Cc1ncc2c(N3CC4CCC(C3)N4CC(F)(F)F)nc3ccccc3n12	-3%[6.33 µM]	.	.	.
COc1ccc2cc(CNC(=O)CNC(=O)c3ccc(C)cc3)ccc2c1	-5%	.	.	.
CCn1cc(CN2CCN(C(=O)c3ccco3)CC2)ccc1=O	95%	.	.	.
CCCCOc1ccccc1C(=O)Nc1ccc(OCC)c2ncccc12	-10%	.	.	.
C[C@H](CO)N1C[C@H](C)[C@@H](CN(C)C(=O)c2cnccn2)Oc2cc(C#CCC3CCCC3)ccc2S1(=O)=O	35µM*	.	.	.
CCc1nc2c(OCC(=O)N(C)C)cccn2c1N(C=O)Cc1ccc(OC)cc1	-9%	.	.	.
CCc1ccc(C2c3c(-c4ccccc4)n[nH]c3C(=O)N2c2ccc(C(=O)O)cc2)cc1 (stereo unspecified)	40µM*	.	.	.
COc1cc(CNc2ccccc2SC)cc(OC)c1OC	45µM*	-17%	-1%	-2%
O=C(/C=C/c1ccc(-c2ccccc2Cl)o1)c1ccccc1Br	4.5µM*	.	.	.
SMILES	12-LOX inh	Eya2 inh	USP2a block	PTAP TSG101 blk
CCCC1CCC(c2ccc(C(=O)Nc3ccc(OC)cc3)cc2)CC1 (stereo unspecified)	72%	.	.	.
Cc1cccc(C(=O)NC(=S)NNC(=O)c2cccs2)c1	?	-1%	1%	-2%
CCc1ccc(C2CC(=O)N3CN(Cc4ccccc4)CSC3=C2C#N)cc1 (stereo unspecified)	3.2µM*	.	.	.
COc1ccccc1CNC(=O)c1cc(-c2ccccc2C)nn1CC1CC(c2cccnc2)=NO1 (stereo unspecified)	-3%	-16%	2%	0%
COc1ccc(CC(=O)NC2CCN(c3cc(-c4ccc(Cl)cc4)[nH]n3)C2)cc1 (stereo unspecified)	13%	.	.	.
Fc1ccc(Br)cc1/C=N/N1CCN(c2ccccc2)CC1	0%	-5%	-2%	3%
N#C/C(=C/c1ccc(N2CCOCC2)o1)c1ccc(Br)cc1	5.6µM*	9%	1%	?
COc1ccccc1OCC(=O)c1ccc2c(c1)N(CC(=O)N(C)Cc1ccccc1)C(=O)CO2	37%	.	.	.
O=c1[nH]c(C2CCCN(Cc3cccc(-c4ccsc4)c3)C2)nc2ccc(F)cc12 (stereo unspecified)	25µM*!	.	.	.
Cc1ccc(NC2CC(=O)N(c3ccc(C)cc3)C2=O)cc1 (stereo unspecified)	16%	-18%	-9%	4%
CCOC(=O)C1=C(C)NC(=S)NC1c1ccc(-c2ccc(Cl)cc2)o1 (stereo unspecified)	32µM*	-7%	-1%	1%
Cc1ccnc(NC(=O)COc2c(C)[nH]ccc2=O)c1	-43%	.	.	.
Cn1c(-c2ccc(-c3ccccc3)cc2)c[nH]c1=S	40µM*	1%	-2%	0%
CNc1nc(Nc2ccc(C)cc2C)c2sccc2n1	-5%	.	.	.
COCCN(CCOC)Cc1cc(=O)oc2ccccc12	18µM*	.	.	.
CC(C)Oc1ccc(OCCCN2CCCCCC2)cc1	0.45µM*	-4%	1%	0%
Cc1ccc([C@H]2C(C(=O)O)=C[C@@H](CC3CCCC3)N2S(=O)(=O)c2ccc(C)cc2)cc1	40µM*	-4%	0%	-5%
CC1(C)C2CC=C(/C=N/NC(N)=O)C1C2 (stereo unspecified)	-6%	.	.	.
COc1cccc(-c2nc3cc4c(cc3cc2CN2CCSCC2)OCO4)c1OC	78%	.	.	.
Cc1ccc(Cl)cc1NC(=O)CCc1ncc(-c2ccc(F)cc2)o1	0%	.	.	.
CCN(CC)Cc1oc(CO)cc(=O)c1O	32µM*	11%	-1%	0%
O=C(CN1CCCCC1)NN(Cc1ccccc1)c1ccccc1	14µM*	4%	0%	3%
CCOc1ccc(NC(=S)Nc2cc(OC)c(Cl)cc2OC)cc1	40µM*	-4%	-1%	-1%
O=C(NC(=S)NC1CCCCCC1)c1cncc(Br)c1	32µM*	-7%	0%	-3%
Cc1ccc(C(=O)N2CCC3(CC2)NC(=O)N(c2ccccc2Cl)N3)c(C)c1	2.2µM*	.	.	.
SMILES	12-LOX inh	Eya2 inh	USP2a block	PTAP TSG101 blk
O=C(NC[C@H]1O[C@H](Cc2cc(-c3ccc(F)cc3)on2)CC[C@@H]1O)NC1CCCCC1	6%[176 µM]	.	.	.
O=C(OCC(=O)N1CCCC1)c1cc(-c2ccco2)nc2ccccc12	6.3µM*	.	.	.
O=C(c1ccc(F)cc1)N1CCC2(CC1)NC(=O)N(c1ccccc1Cl)N2	1.3µM*	.	.	.
Fc1ccc(/C=N/Nc2ccc3ccccc3c2)c(F)c1	2.5µM*	.	.	.
COc1cccc(-c2noc(CC3CCN(C(=O)c4ccc(OC)c(OC)c4)CC3)n2)c1	51%	.	.	.
CC(C)(C)c1ccc(/C=N/NC(=S)NC2CCCCC2)cc1	28µM*	3%	-14%	-1%
Cc1cc(/C=C/c2nc3c(ccc4ccccc43)s2)cc(C)c1O	6.3µM*	.	.	.
Cc1ccc(OCCNC(C)C)cc1	2%	.	.	.
Cn1c(=O)cc(C(=O)NC2CCCc3c2[nH]c2c(Cl)cccc32)c2ccccc21 (stereo unspecified)	11%	.	.	.
CCn1c2ccccc2c2cc(NC(=O)c3ccc[n+]([O-])c3)ccc21	0%	.	.	.
COC[C@H]1CCCN1C(=O)C[C@@H]1O[C@H](CNS(=O)(=O)c2ccccc2)[C@@H](O)[C@H]1O	40µM*	.	.	.

Assay outcomes as filed in PubChem BioAssay.
